Experimental findings from PubChem BioAssay (Tox21) are described below.

Results filed as inconclusive are left out. A call without a number means that no potency is given here. Calls of active or inactive are those of the source. Calls follow the shape of the full dose curve.
Potency is read from the fitted curve at half-maximal effect.

The nature of this test: qHTS assay for small molecule agonists of the antioxidant response element (ARE) signaling pathway - cell viability counter screen (AID 743203). Also: nearly all actives have a fitted effect of over 55% in size. The conditions noted are these: ARE-bla HepG2 viability, CellTiter-Glo luminescence, 16 h; series mostly up to 73.3 µM. An excerpt:
National Center for Advancing Translational Sciences [NCATS]
NIH Chemical Genomics Center [NCGC]
U.S. Environmental Protection Agency [EPA]
National Institutes of Environmental Health Sciences [NIEHS]
National Toxicology Program [NTP]
U.S. Food and Drug Administration [FDA]
Oxidative stress has been implicated in the pathogenesis of a variety of diseases ranging from cancer to neurodegeneration. The antioxidant response element (ARE) signaling pathway plays an important role in the amelioration of oxidative stress. The CellSensor ARE-bla HepG2 cell line (Invitrogen) can be used for analyzing the Nrf2/antioxidant response signaling pathway. Nrf2 (NF-E2-related factor 2) and Nrf1 are transcription factors that bind to AREs and activate these genes. The CellSensor ARE-bla Hep G2 cell line contains a beta-lactamase reporter gene under control of the Antioxidant Response Element (ARE) stably integrated into HepG2 cells. The activation of the report gene under culture conditions can be detected by fluorescence intensity. This cell line has been used to screen the Tox21 10K compound library to identify agonists that induce oxidative stress. The cytotoxicity of the Tox21 compound library against the ARE-bla cell line was tested in parallel by measuring the cell viability using CellTiter-Glo assay (Promega, Madison, WI) in the same wells.
Tox21 Assay Protocol Summary:
ARE-bla HepG2 cells were dispensed at 2,000 cells/5 ul/well in 1536-well white wall/solid bottom plates using a Multidrop Combi (ThermoFisher Scientific, Waltham, MA) dispenser. After the assay plates were incubated at 37C/5% CO2 for 5 hrs, 23 nL of compounds dissolved in DMSO, positive controls or DMSO only was transferred to the assay plate by a pintool work station (Kalypsys, San Diego, CA). The plates were incubated at 37C/5% CO2 for 16 hrs, followed by addition of 4 ul/well of CellTiter-Glo reagent into the assay plates using a Flying Reagent Dispenser (Aurora Discovery, San Diego, CA). After 30 min incubation at room temperature, the luminescence intensity in the assay plates was measured using a ViewLux (PerkinElmer, Shelton, CT) plate reader.
A general note: Quantitative high-throughput screening tests each substance at several concentrations.
In the case of `CCCCON=O`, the Potency result was “inactive”.
The value for `Oc1ccc2[nH]cc(CCCCN3CC=C(c4ccccc4)CC3)c2c1` was “inactive”; that for `NC1CCC(CC2CCC(N)CC2)CC1` (stereo not given) was “inactive”.
The result for `[Cl-].[Cl-].[Sn+2]` reads “inactive”.
The result for `CC(Cc1ccc(OCC(=O)O)cc1)NCC(O)c1csc(C(F)(F)F)n1` (stereo not given) reads “inactive”; that for `CC1(C)C(C=C(Cl)Cl)C1C(=O)OC(C#N)c1ccc(F)c(Oc2ccccc2)c1` (stereo not given), “inactive”; that for `c1ccc(N=NNc2ccccc2)cc1`, “inactive”.
Take `CSSC`: the Potency entry is “inactive”.
The value for `Nc1nc(N)c(N)c(N)n1` was “inactive”.
The result for `O.O.O.O.O.O.O.O=S(=O)([O-])[O-].[Co+2]` reads “inactive”; that for `CC1CN1` (stereo not given), “inactive”.
The result for `COP(=S)(OC)Oc1nc(Cl)c(Cl)cc1Cl` reads “inactive”; that for `O=C(CCCCl)c1ccc(F)cc1`, “inactive”; that for `Nc1ccc(Cl)cc1C(=O)c1ccccc1F`, “inactive”.
As to `Cc1cc(C2CC2)nc(Nc2ccccc2)n1`, the Potency result is “inactive”.
Regarding `Clc1cc(Cl)c(-c2cc(Cl)c(Cl)cc2Cl)cc1Cl`, the Potency entry was “inactive”.
On to `ClC(Cl)C(Cl)(Cl)Cl`, for which the Potency result is “inactive”.
The value for `CCNc1nc(NC(C)C(C)C)nc(SC)n1` (stereo not given) was “inactive”; that for `[O-][Cl+3]([O-])([O-])O` was “inactive”.
The result for `O=S(=O)(NS(=O)(=O)C(F)(F)F)C(F)(F)F` reads “inactive”.
The result for `CCCCN(CCCC)C(=S)S` reads “inactive”; that for `Nc1cc(Cl)ccc1Cl`, “inactive”.
In the case of `C=C(C)C(=O)[O][Sn]([CH2]CCC)([CH2]CCC)[CH2]CCC`, the Potency was 0.433 µM (active).
The value for `CCC[CH2][Sn]([CH2]CCC)([CH2]CCC)[O][Sn]([CH2]CCC)([CH2]CCC)[CH2]CCC` was 0.238 µM (active); that for `CN(C)c1ccc(N)cc1` was “inactive”; that for `CSC(C)(C)/C=N/O` was “inactive”.
The value for `Clc1ccc(C(c2ccc(Cl)cc2)C(Cl)Cl)cc1` was 54.5 µM (active); that for `O=c1[nH]c2cc(Cl)ccc2n1C1CCNCC1` was “inactive”.
For `O=C(O)CCCCCCNC1c2ccccc2CCc2ccccc21`, the Potency entry is “inactive”.
The result for `CN1C2CCC(C)(C)C1CC(OC(=O)C(O)(c1cccs1)c1cccs1)C2` (stereo not given) reads “inactive”; that for `CC1CCCC1`, “inactive”; that for `C[N+]1(C)[C@@H]2CC[C@H]1CC(OC(=O)C(CO)c1ccccc1)C2` (stereo not given in full), “inactive”.
For `C=CC(=O)[O][Sn]([CH2]CCC)([CH2]CCC)[CH2]CCC`, the Potency was 0.686 µM (active).
The result for `CCC[CH2][Sn]([CH2]CCC)([O]C(C)=O)[O]C(C)=O` reads 6.17 µM (active).
The value for `O=[N+]([O-])c1cccc2cccc([N+](=O)[O-])c12` was “inactive”; that for `CC(=O)C(Cl)C(=O)N(C)C` (stereo not given) was “inactive”.
As to `CCOP(=O)(OCC)Oc1cc(C)nc(C(C)C)n1`, the Potency entry was “inactive”.
The result for `CC(=O)[O-].CC(=O)[O-].[Co+2]` reads “inactive”; that for `CCCCn1cc[n+](C)c1.[Cl][Fe-]([Cl])([Cl])[Cl]`, “inactive”; that for `COC(=O)N(OC)c1ccccc1COc1ccn(-c2ccc(Cl)cc2)n1`, 43.3 µM (active).
